Measurements published in PubChem BioAssay.
Activity calls are given as the source filed them. No rule for the calls is given here.

What follows are molecules tested on Aerobactin synthetase IucA (Klebsiella pneumoniae, hypervirulent) (assay: IucA enzyme inhibition, biochemical, LOPAC library, absorbance readout (AID 1346212;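 also: 100% = no compound wells and 0% = no enzyme wells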)). Details: IucA enzyme assay, absorbance (OD) readout; active compounds read low;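 tested at 8 µM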.

| SMILES | remaining activity |
| --- | --- |
| CC(=O)/C(C)=N/O | 106% (inactive) |
| CCc1c(C)[nH]c2c1C(=O)C(CN1CCOCC1)CC2 (centres undefined) | 121% (inactive) |
| CCCC1O[C@@H]2C[C@H]3[C@@H]4CCC5=CC(=O)C=C[C@]5(C)[C@H]4[C@@H](O)C[C@]3(C)[C@]2(C(=O)CO)O1 (some centres undefined) | 115% (inactive) |
| C[N+](C)(C)CCOC(=O)CCC(=O)OCC[N+](C)(C)C | 123% (inactive) |
| CCCn1c(=O)c2c(ncn2C)n(CCC)c1=O | 110% (inactive) |
| O=c1[nH]c(=O)n([C@H]2C[C@H](O)[C@@H](CO)O2)cc1Br | 96.4% (inactive) |
| O=C(Nc1cccc(C(=O)Nc2ccc(S(=O)(=O)O)c3cc(S(=O)(=O)O)cc(S(=O)(=O)O)c23)c1)Nc1cccc(C(=O)Nc2ccc(S(=O)(=O)O)c3cc(S(=O)(=O)O)cc(S(=O)(=O)O)c23)c1 | 88.6% (inactive) |
| CC(=O)[C@H]1CCC2C3CC=C4C[C@@H](OS(=O)(=O)O)CC[C@]4(C)C3CC[C@@]21C (some centres undefined) | 107% (inactive) |
| CC(C)(C)NCC(O)COc1nsnc1N1CCOCC1 (centres undefined) | 109% (inactive) |
| Oc1ccc(-c2nc(-c3ccc(F)cc3)c(-c3ccncc3)[nH]2)cc1 | 119% (inactive) |
| NCCNC(=O)c1ncsc1-c1cccc(F)c1 | 88.1% (inactive) |
| CC1=C(C)C(=O)C(CCCCC#CCCCC#CCO)=C(C)C1=O | 118% (inactive) |
| NC(=S)NCCCC(N)C(=O)O (centres undefined) | 102% (inactive) |
| Fc1ccc(C(OCCCc2cnc[nH]2)c2ccc(F)cc2)cc1 | 111% (inactive) |
| O=C(O)c1cc([N+](=O)[O-])ccc1NCCCc1ccccc1 | 118% (inactive) |
| O=C(OCCN1CCCCC1)c1c[nH]c2ccccc12 | 102% (inactive) |
| NC1CONC1=O (centres undefined) | 120% (inactive) |
| O=C(NCCO)c1ccc2c(c1)nc(Nc1cccc(Cl)c1)c1ccncc12 | 90% (inactive) |
| COc1cc(=O)n(C)c2c(OCC(O)C(C)(C)O)cccc12 (centres undefined) | 108% (inactive) |
| CC[C@H](C)C(=O)O[C@H]1CCC=C2C=C[C@H](C)[C@H](CC[C@@H]3C[C@@H](O)CC(=O)O3)[C@H]21 | 118% (inactive) |

| SMILES | remaining activity |
| --- | --- |
| NCCNS(=O)(=O)c1cccc2c(Cl)cccc12 | 96.1% (inactive) |
| Nc1ccc2c3c(cccc13)C(=O)NC2=O | 112% (inactive) |
| COc1cc2ncnc(Nc3cccc(Cl)c3)c2cc1OC | 106% (inactive) |
| COc1cccc(C(=O)NCCN2CCN(c3ccc(Cl)cc3)CC2)c1 | 124% (inactive) |
| NC1C=CC=C(C(=O)O)C1 (centres undefined) | 125% (inactive) |
| OC[C@H]1O[C@@H](n2cnc3c(NC4CCCCC4)ncnc32)[C@H](O)[C@@H]1O | 93.2% (inactive) |
| CCN(c1nc(N)c(C(=O)N=C(N)N)nc1Cl)C(C)C | 109% (inactive) |
| O=c1c2ccccc2[nH]c(=S)n1CCN1CCC(=C(c2ccc(F)cc2)c2ccc(F)cc2)CC1 | 119% (inactive) |
| CN=c1nc(-c2ccccc2)n(-c2ccccc2)s1 | 109% (inactive) |
| O=C1N(c2ccccc2)c2ccccc2C1(Cc1ccncc1)Cc1ccncc1 | 114% (inactive) |
| Fc1ccc(CN(C2=NCCN2)c2c(Cl)cccc2Cl)cc1 | 113% (inactive) |
| CCCn1c(=O)[nH]c(=O)c2[nH]cnc21 | 103% (inactive) |
| CC(/C=C/c1cccc(Oc2ccc(F)cc2)c1)N(O)C(N)=O (centres undefined) | 99.1% (inactive) |
| N[C@H](C(=O)O)[C@H](O)C(=O)O | 106% (inactive) |
| NC(N)=N[C@@H](CCC(=O)O)C(=O)O | 115% (inactive) |
| COc1ccccc1N1CCN(CCN2C(=O)CC3(CCCC3)CC2=O)CC1 | 117% (inactive) |
| CN1CCN(CC/C=C2/c3ccccc3Sc3ccc(S(=O)(=O)N(C)C)cc32)CC1 | 99.4% (inactive) |
| O=c1[nH]c2cc(Cl)ccc2c(O)c1-c1cccc(Oc2ccccc2)c1 | 120% (inactive) |
| Cc1cccc(/C=C/c2ccccc2)n1 | 81% (inactive) |
